Screening results as filed in PubChem BioAssay.
PMP22 txn: Cell-based coincidence reporter assay to measure PMP22 gene transcription in S16 Pmp22-F2sN cells - Primary screen; S16 Pmp22-F2sN Schwann cells, FLuc/NLuc coincidence luminescence, 24 h; hit rate 2% among 43,000; Potency, µM (titrated, usually from 57.5 µM), for inactives: at the highest dose activity change, negative = inhibition, actives largely listed as inhibitors; active means clear falling dose curves in both reporters; inconclusive means both reporters move, but less clearly or upward; inactive means either reporter flat; the % is the NLuc reporter signal
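Schwann cells carrying the coincidence reporter were exposed to library compounds for 24 h at 37C, then lysed and read for FLuc and, after quenching, NLuc luminescence on a CCD imager.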
OvCa metastasis: Primary qHTS assay for Inhibitors of ovarian cancer metastasis using an organotypic tumor microenvironment (TME) model; hit rate 0.1% among 46,000; AID 1963576, 2024; Potency, µM (series often up to 45.8 µM), for inactives: at the top dose activity change, negative = inhibition, hits mostly inhibitors; SKOV3ip1-GFP adhesion/invasion on 3D omental model, fluorescence;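 further: plate controls were DMSO wells for no effect and tomatine positive control wells for full effect; nearly all actives have a fitted effect of over 65% in size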
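A 3D layer of primary human omental fibroblasts, mesothelial cells, fibronectin and collagen I, grown 48 hr, received SKOV3ip1-GFP cells in serum-free medium plus compounds at 0.36-46 umol/L. After 2 hr RT and 16 hr 37 C, fixed adherent GFP cells were counted; normalized to DMSO and tomatine.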
pS6 MEF inh: Acumen qHTS Assay for Inhibitors of the mTORC1 Signaling Pathway in MEF (Tsc2-/-, p53-/-) Cells: Sytravon. Tsc2-/- p53-/- MEF, phospho-rpS6 immunofluorescence/PI, 24 h. hit rate 0.78% among 44,000. Potency, µM (highest dose often 38.3 µM), inactives show top-dose activity change, negative = inhibition, most hits filed as inhibitors;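 further: plate controls were DMSO for no effect and rapamycin for full effect; nearly all actives have a fitted effect of over 50% in size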
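Plate MEFs (Tsc2-/-, p53-/-, empty vector) in DMEM/10% FBS; after 24 h add compound, incubate 24 h at 37 degree Celsius; fix in PFA/TX-100, block, stain phospho-rpS6 and 10 uM PI; scan at 488 nm; report % positive cells.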
p53null 39C kill: qHTS Screen for Compounds that Selectively Target Cancer Cells with p53 Mutations: Cytotoxicity of p53 Null Cells at the Nonpermissive Temperature | H1299 p53-null (neo) cells, 39C, ATPlite viability, 24 h | AID 904, 2007 | hit rate 0.97% among 55,000 | Potency, µM (top dose mostly 46.1 µM), for inactives: at the top dose activity, negative = cell killing, most hits filed as cytotoxic;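 further: 0% = DMSO only and -100% = full killing by 100 µM tamoxifen; nearly all actives have a fitted effect of over 50% in size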
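Temperature-shift cytotoxicity format: compound titrations on p53-null or A138V-expressing H1299 cells held 24 hr at 39C, cell ATP then measured, AC50 from Hill model.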
p53null 32C kill: qHTS Screen for Compounds that Selectively Target Cancer Cells with p53 Mutations: Cytotoxicity of p53 Null Cells at the Permissive Temperature | H1299-neo p53 null cells, ATP luminescence, 24 h, 32C | Potency, µM (series often up to 46.1 µM), without a hit: top-dose activity change, negative = cytotoxicity, most hits filed as cytotoxic | hit rate 0.62% among 55,000 | AID 903, 2007;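 further: 0% = DMSO only and -100% = full killing by 100 µM tamoxifen; nearly all actives have a fitted effect of over 55% in size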
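Overnight 37C seeding (600 cells/well) of H1299-neo preceded a 24 hr, 32C exposure to compounds up to 46 uM. ATP levels, read by luminescence after 20 min at RT, indicated surviving cells.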
S16 viability: Cell viability qHTS assay in S16 Pmp22-F2sN cells; S16 Pmp22-F2sN Schwann cells (luciferase reporters placed in the Pmp22 gene) viability, CellTiter-Glo, 24 h; hit rate 0.48% among 43,000; Potency, µM (top dose mostly 57.5 µM), for the others: at the top dose activity change, negative = cytotoxicity, usual class: cytotoxic; further: nearly all actives have a fitted effect of over 65% in size
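Rat S16 Schwann reporter line, 24 h treatment with library compounds delivered at 23 nL per well. Cell viability by CellTiter-Glo luminescence.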
Numbers without * were called inactive; i = inactive; ? = inconclusive; / = no result shown; [ ] = remark or other dose. Hits are enriched below; roughly 3% of the tested compounds scored in any of these assays. Unless noted, the call rests on the fitted dose curve; in most records, active means well fitted curve in the direction sought with a large enough effect; inconclusive means small, poorly fitted or top-dose-only effect, or another doubt; inactive means no such curve, though single readings can be large; an effect the other way counts as inactive or inconclusive. Unless noted, on the % scale 0 is the no-effect control and ±100 the full control effect; potency means the concentration at half of the fitted maximal effect.

SMILES	PMP22 txn	OvCa metastasis	pS6 MEF inh	p53null 39C kill	p53null 32C kill	S16 viability
CCN(c1ccccc1)S(=O)(=O)c1ccc(NC(=O)c2nc(S(C)(=O)=O)ncc2Cl)cc1	1.68µM*	?	3.29µM*	?	?	4.47µM*
COc1cc(CNc2ccc(O)cc2)cc(Br)c1OCc1ccccc1F	/	/	/	/	-23.4%	/
CCOc1ccc(-c2nonc2NC(=O)c2oc3cc(Br)ccc3c2C)cc1	9.46µM*	-22.4%	-12.4%	?	?	?
CC(C)Sc1ncc(Cl)c(C(=O)Nc2ccc(S(=O)(=O)N(C)c3ccccc3)cc2)n1	?	5.3%	-9.9%	-10.4%	0.8%	-22.1%
O=C(Nc1nc2ccc(F)cc2s1)c1nc(S(=O)(=O)Cc2ccccc2)ncc1Cl	6.23µM*	?	-8.5%	?	10.6%	6.31µM*
Cc1ccc(N(C)S(=O)(=O)c2ccc(-c3cnc(C4CC4)o3)cc2)cc1	14.1µM*	-29.5%	0.6%	?	-13.6%	?
Cc1ccc(N(C)C(CNS(=O)(=O)c2ccccc2)c2ccccc2)cc1 (configuration not stated)	?	-7.5%	-12.4%	14.1µM*	25.3%	-5.3%
CC1(C)C(=O)N(CC(=O)Nc2ccc(Br)cc2F)c2ccccc21	-2.1%	4.2%	-2.3%	15.6%	-1.2%	-0.8%
Cc1cccc(OC(=O)c2cc(-c3ccc4c(c3)OCCO4)on2)c1	-12.7%	i	-2.0%	25.1µM*	?	-5.6%
COc1ccccc1N1CCN(C(=O)c2ccc(Nc3nc4ccccc4n4nnnc34)cc2)CC1	?	-26.2%	-0.7%	-14.6%	4.5%	3.55µM*
COc1ccc(NS(=O)(=O)c2cc(Br)cc3c2N(C(=O)C2CC2)CC3)cc1OC	13.9µM*	-0.4%	?	13.0%	-19.6%	-14.3%
COc1ccc(C(=O)/C=C/c2cn(CC(O)CN3CCCCCC3)c3ccccc23)cc1OC (configuration not stated)	?	-15.1%	-15.4%	?	0.7%	-19.8%
Oc1ccc(NCc2ccccc2OCc2ccccc2)cc1	7.27µM*	5.3%	?	?	-16.9%	20µM*
Cc1cc(Nc2cccc(C(F)(F)F)c2)nc2ccc(NC(=O)c3cccc(Cl)c3)cc12	?	-1.8%	?	12.6µM*	-17.5%	-19.5%
CCOc1ccc(C2=C(C(=O)CC)Sc3nncn3N2C(=O)CC)cc1	?	-19.2%	?	?	12.6µM*	?
CC(=O)Nc1cccc(-n2c(=O)n(C3CC3)c(=O)c3c(Nc4ccc(I)cc4F)n(C)c(=O)c(C)c32)c1	/	11.1%	/	/	/	/
Cc1oc(-c2cccc(Cl)c2)nc1CN1CCCC(C(=O)NCCc2ccc(Cl)cc2)C1 (configuration not stated)	?	0.3%	0.4%	20µM*	-1.4%	?
Cc1cc(N2CCCCC2)nc2ccc(NC(=O)/C=C/c3ccccc3OC(C)C)cc12	-8.0%	i	16.5µM*	-13.5%	3.6%	3.6%
CCOc1ccc(-c2nonc2NC(=O)c2oc3cc(C)ccc3c2C)cc1	-41.6%	-4.8%	?	0.7%	8.2%	3.2%
COc1ccc(C(=O)Nc2nc3ccc(S(C)(=O)=O)cc3s2)cc1	/	/	/	-10.8%	-1.4%	/
C[C@@H](NCc1cc2ccccc2[nH]1)c1cccc2ccccc12	/	-24.3%	/	/	/	/
CNCc1ccc(-c2[nH]c3cc(F)cc4c3c2CCNC4=O)cc1	/	-5.7%	/	/	/	/
COc1cc(-c2nc3cnccn3c2Nc2ccc(C(C)C)cc2)ccc1O	?	-21.7%	14.7µM*	15.8µM*	?	?
CCSc1ncc(Cl)c(C(=O)Nc2ccc(S(=O)(=O)N(C)c3ccccc3)cc2)n1	?	i	-3.1%	7.8%	0.2%	-22.9%
COc1cc([C@@H]2c3cc4c(cc3[C@@H](O[C@@H]3O[C@@H]5CO[C@@H](C)O[C@@H]5[C@H](O)[C@@H]3O)[C@H]3COC(=O)[C@H]23)OCO4)cc(OC)c1O	/	-12.2%	/	/	/	/
SMILES	PMP22 txn	OvCa metastasis	pS6 MEF inh	p53null 39C kill	p53null 32C kill	S16 viability
Cc1ccc(S(=O)(=O)c2nnn3c2nc(NC2CCCCC2)c2sccc23)cc1C	?	25.2%	7.36µM*	27.8%	3.7%	?
COc1ccc2nc(NC(=O)c3nc(S(=O)(=O)Cc4ccccc4F)ncc3Cl)sc2c1	4.8µM*	7.08µM*	14.7µM*	-18.2%	-28.1%	3.55µM*
Nc1ncnc2c1c(-c1cccc(OCc3ccccc3)c1)cn2C1CC(CN2CCCC2)C1 (configuration not stated)	/	-18.1%	/	/	/	/
CC(C)N(CC[C@H](c1ccccc1)c1cc(CO)ccc1O)C(C)C	/	17.2%	/	/	/	/
Cn1cc(C2=C(c3c4n(c5ccccc35)CCC(CN)C4)C(=O)NC2=O)c2ccccc21 (configuration not stated)	/	-21.6%	/	/	/	/
NC(=O)[C@@H](CCC(F)(F)F)N(Cc1ccc(-c2ncon2)cc1F)S(=O)(=O)c1ccc(Cl)cc1	/	-16.6%	/	/	/	/
O=S(=O)(NCC(c1cccs1)S(=O)(=O)c1ccccc1)c1ccccc1 (configuration not stated)	15µM*	i	?	4.6%	-2.7%	10µM*
Cc1cc(C(=O)NOCCO)c(Nc2ccc(I)cc2F)n(C)c1=O	/	0.6%	/	/	/	/
COc1ccc(Cl)cc1S(=O)(=O)NCc1ccc2c(c1)CCN2C(=O)c1cccc(C)c1	10.6µM*	-9.0%	?	?	10.4%	14.1µM*
COc1cc(C(=O)Nc2ccc3nc4n(c(=O)c3c2)CCCCC4)cc(OC)c1OC	-21.4%	2.6%	2.0%	?	-25.8%	?
COCCOc1ccc2c(c1)ncn2-c1ccc2cccc(N3CCC(N)CC3)c2n1	/	4.7%	/	/	/	/
CC1=C(C(=O)Nc2cc3cn[nH]c3cc2F)C(c2ccc(C(F)(F)F)cc2)CC(=O)N1 (configuration not stated)	/	5.3%	/	/	/	/
Cc1ccc(NC(=O)CSc2ncc3c(n2)-c2ccc(Cl)cc2N(C)S3(=O)=O)cc1F	?	5.9%	-7.6%	-3.0%	1.0%	9.5%
COc1cc(N2CCC(N3CCN(C)CC3)CC2)ccc1Nc1ncc(Cl)c(Nc2ccccc2S(=O)(=O)C(C)C)n1	/	-6.6%	/	/	/	/
